Sampled rows, rich in hits. Any-hit rate of the full collection: about 12%.
m-calpain inh: calpain II (pig) inhibition; purified calpain II, fluorogenic peptide substrate, 30 min; AID 1236; inhibition, % at 16 µM; 220,000 tested, 0.37% active;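 active = inhibition above about 50%, limit read from the data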
WT yeast gro inh: growth inhibition of WT yeast, mitochondrial fusion screen; mitochondrial fusion phenotypic screen, WT strain; inhibition, % at 10 µM; 190,000 tested, 2.1% active; in the data active = inhibition above about 58%; tested in S. cerevisiae
L major viab: Leishmania major promastigote growth inhibition; Leishmania major promastigotes, resazurin fluorescence viability; inhibition, % at 10 µM; 200,000 tested, 9% active; AID 1063; in the data active = inhibition above about 50%;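 note: promastigotes grown with compound for 44 hours at 28 °C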
KCC2 mod: modulates chloride dependent transport by human KCC2; Q9H2X9; KCC2 cells, thallium flux FluoZin-2 fluorescence; B-score of Tl+ flux slope (higher = more flux/activation; lower = inhibition) at 10 µM; 190,000 tested, 2.2% active; AID 1456;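 active = thallium flux slope and its plate-corrected score both differing from the plate sample mean at a set confidence after two filtering rounds, in either direction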;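 note: slope of fluorescence scaled to starting intensity during 10 to 20 s after thallium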
ROMK primary: modulates human ROMK potassium channel activity. Tet-inducible ROMK, thallium flux fluorescence; actives lie on both sides. B-score at 10 µM. 130,000 tested, 2% active. AID 1918;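 active = signal ratio slope over the read window, or its plate-corrected B-score, at least 3 SD from the plate mean, either direction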;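 note: B-score of the F/F0 ratio slope over 7 to 12 s after thallium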
Target sequence (P48048 whole entry, looked up): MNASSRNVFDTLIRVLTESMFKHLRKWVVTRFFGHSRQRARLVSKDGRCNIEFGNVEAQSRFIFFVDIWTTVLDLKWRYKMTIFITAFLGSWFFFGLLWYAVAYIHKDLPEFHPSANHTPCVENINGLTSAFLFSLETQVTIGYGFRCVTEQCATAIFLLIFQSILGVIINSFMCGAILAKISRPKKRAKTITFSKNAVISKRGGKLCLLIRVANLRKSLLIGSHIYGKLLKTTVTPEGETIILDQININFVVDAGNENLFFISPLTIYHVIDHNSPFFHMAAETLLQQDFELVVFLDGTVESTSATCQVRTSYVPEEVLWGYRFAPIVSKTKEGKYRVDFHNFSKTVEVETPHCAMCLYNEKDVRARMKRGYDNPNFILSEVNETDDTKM
* = called active by the depositor; i = inactive; . = no result shown.

SMILES	m-calpain inh	WT yeast gro inh	L major viab	KCC2 mod	ROMK primary
O=C(NCCc1ccccc1)N1c2ccccc2Sc2ccccc21	-1.3	-4.3	13.7	-0.522	1.81*
O=C(Nc1ccc(F)cc1F)NC1CC(=O)N(Cc2ccccc2)C1 (stereo not given)	-7.0	-15.6	-5.7	0.141	-0.344
CCN(CC)S(=O)(=O)c1cccc(C(=O)NCCCn2ccnc2)c1	-21.4	.	.	0.456	.
Cn1cc(C(=O)c2ccc(Cl)cc2Cl)cc1C(=O)N/N=C(\N)COc1ccccc1	5.6	-1.9	-1.3	-1.51	0.00882
CCCC(=O)NC(NC(=S)Nc1ccc(N=Nc2ccccc2)cc1)C(Cl)(Cl)Cl (stereo not given)	6.2	7.7	56.6*	-0.502	.
CCCc1cc2c(=O)c(-c3ccc4c(c3)OCCO4)coc2cc1OS(C)(=O)=O	13.5	3.7	76.3*	0.292	0.113
CCOc1ccc2ccccc2c1C(=O)Nc1cc(=O)n(C)c(=O)n1C	-9.7	11.8	-4.7	0.354	.
CCN(C(=O)COC(=O)c1c(C)c(-c2ccccc2)nc2ccccc12)C1CCS(=O)(=O)C1 (stereo not given)	-15.7	.	.	-3.19	.
CCOc1ccc(/C=N/OCC(=O)Nc2ccc3c(c2)OCO3)cc1	27.1	12.8	-2.5	-1.53	-1.73
C=CCNCCCOc1ccc(Cl)cc1Br	-1.6	5.5	78.4*	1.1	-0.721
COc1ccc(NC(=O)Cc2coc3ccc4ccccc4c23)cc1S(=O)(=O)N1CCOCC1	-31.7	-16.9	78.3*	-0.561	.
Cc1ccc(N(C(=O)c2ccccc2Cl)C2=NC(C)CS2)c(C)c1 (stereo not given)	14.4	72.3*	94.0*	-0.592	0.041
Cn1c(=O)oc2cc(S(=O)(=O)N3CCC(C(=O)NCCc4ccccc4)CC3)ccc21	-18.4	.	.	-0.0614	0.0433
CCC(C)NC(=O)Nc1ccc(F)c(Cl)c1 (stereo not given)	11.2	-11.3	95.8*	0.639	-1.16
Cc1ccc(O)c(C(=O)/C=C/c2ccc3c(c2)OCCO3)c1	32.6	59.7*	17.6	-0.0247	0.109
C=CCNS(=O)(=O)c1ccc2c(c1)n(C)c(=O)n2C	2.1	-3.5	0.1	0.312	0.425
Nc1c2c(nc3sc4c(c13)CCCC4)CCCCCC2	-2.2	14.8	55.1*	-0.16	-0.024
COc1ccc(Cl)c(Cn2c(NCCCN(C)C)nc3c2c(=O)n(C)c(=O)n3C)c1	-15.8	-6.8	99.7*	0.688	.
Cc1cccc(-n2c(CNC(=O)Cc3ccccc3)n[nH]c2=S)c1	4.9	3.8	7.2	0.112	1.47
Cn1nc(/C=C/c2ccccc2)ccc1=O	-316.7	11.7	-1.5	0.959	.
CCCCN1C2CCCC1CC(NC(=O)N(C(C)C)C(C)C)C2 (stereo not given)	.	.	-7.7	-0.379	-0.23
O=C(Nc1ccccc1N1CCOCC1)c1ccc2nc[nH]c2c1	-8.5	-12.4	-1.8	-0.362	1.1
CCOC(=O)CNCCC(=O)c1ccc(Br)cc1	-5.5	-7.4	63.5*	-1.37	0.287
COc1ccccc1C1(O)CCN(C(=O)c2cccs2)CC1	17.6	13.0	-4.6	-0.505	.
CCCCCCNCc1cccc(Br)c1	13.7	21.0	53.6*	0.197	-0.412
SMILES	m-calpain inh	WT yeast gro inh	L major viab	KCC2 mod	ROMK primary
CCOc1ccc(NC2=C(Cl)C(=O)N(Cc3ccccc3)C2=O)cc1	-9.4	-8.0	12.3	.	.
COc1cc(/C=C2\C(=O)N(c3ccc(NC(C)=O)cc3)N=C2c2ccccc2)ccc1O	4.3	10.2	3.9	-1.95	-2.44
COc1ccc(C(CNC(=O)c2cccc(Br)c2)N2CCCC2)cc1 (stereo not given)	-11.4	-7.6	53.5*	-0.64	.
COc1ccc(C(C)C)cc1S(=O)(=O)N1CC(C)OC(C)C1 (stereo not given)	1.8	-4.8	2.6	.	-1.06
COc1cccc(C(=O)N/N=C(/c2ccccc2)c2ccccn2)c1	1.4	65.7*	99.9*	-0.127	.
CC(C)Cc1cc(C(=O)N2CCC(N3CCC(C(=O)N4CCOCC4)CC3)CC2)n[nH]1	15.3	9.8	1.1	0.903	0.15
COc1ccccc1N1CCN(C(CNS(=O)(=O)c2cccs2)c2cccnc2)CC1 (stereo not given)	12.3	-7.4	83.2*	0.424	.
NC(=O)N=Nc1c(O)[nH]c2ccc([N+](=O)[O-])cc12	27.0	.	.	0.031	.
CCOC(=O)C(C)(C)N(Cc1cccc(C)c1)S(=O)(=O)c1ccc(Cl)c([N+](=O)[O-])c1	22.6	17.2	86.0*	0.453	.
Cc1ccc(C)c(N(CC(=O)Nc2cc(Cl)ccc2Oc2ccccc2)S(C)(=O)=O)c1	0.0	21.2	51.5*	.	.
COc1cc(CNCc2ccccn2)ccc1OCc1ccc(Cl)cc1Cl	-3.8	62.8	99.2*	1.84	.
Cc1nnsc1C(=O)NC(C)c1ccccc1 (stereo not given)	-19.4	2.4	-8.8	0.166	0.82
COc1ccc(/C=N/NC(=O)CSCC(=O)Nc2ccccc2)cc1OC	17.1	1.6	1.8	0.625	.
CCOC(=O)c1c(NC(C)=O)sc2c(OCCN(CC)CC)c(Br)ccc12	-138.0	31.7	99.8*	0.766	0.094
O=C(CSc1nnc(NC(=O)c2ccc(S(=O)(=O)N3CCOCC3)cc2)s1)Nc1ccccc1C(F)(F)F	-8.4	-1.6	92.3*	0.138	0.0697
COc1ccccc1NC(=O)C1=C(C)NC2=C(C(=O)CCC2)C1c1ccc2c(c1)OCO2 (stereo not given)	-88.0	10.1	-0.9	-0.811	.
O=C(NN(c1ccccc1)c1ccccc1)c1ccc([N+](=O)[O-])o1	10.2	-5.3	84.6*	1.06	-0.145
CC(Sc1ccc(Cl)cc1)C(=O)Nc1ccccc1-c1ccccc1 (stereo not given)	7.9	74.5*	10.4	1.29	-0.85
COc1ccc(N2CC(C(=O)Nc3nnc(SCC(=O)c4ccccc4)s3)CC2=O)cc1 (stereo not given)	-25.3	12.7	40.5	0.914	.
COc1ccc(-c2nc(NC(C)=O)sc2-c2ccccc2)cc1	-34.2	11.8	31.2	1.27	-1.56
CCOc1ccc(Cl)cc1S(=O)(=O)N1CCN(c2ccc(C)c(C)c2)CC1	24.7	27.8	89.0*	-0.0699	-0.709
Cn1c(=NC(=O)CN2C(=O)C3CC=CCC3C2=O)sc2ccccc21 (stereo not given)	21.4	7.3	98.7*	-0.637	.
Cc1[nH]c2ccc(-c3n[nH]c(=S)n3Cc3ccccc3)cc2c1C	-10.0	-11.2	2.9	-1.31	1.02
Cc1cc(C)n(-c2nc(NCCN(C)C)c3c4c(sc3n2)COC(C)(C)C4)n1	-5.8	.	.	1.77	.
CC(C)(C)c1ccc(CN2C3=NCCCN3c3ccccc32)cc1	-42.1	19.7	100.5*	-0.0553	.
CCNC(=S)SCCOc1ccc(C)cc1	22.5	1.8	57.1*	-0.679	1.92
COc1cccc(C2CC(c3c(-c4ccccc4)c4cc(Cl)ccc4[nH]c3=O)=NN2S(C)(=O)=O)c1OC (stereo not given)	-218.4	2.2	99.9*	-0.403	-0.765
Cc1noc(C)c1S(=O)(=O)N(CC(=O)N1CCCCCC1)c1ccc(C(C)C)cc1	-6.4	10.2	63.2*	-0.144	.
Cc1nc(-c2noc(-c3ccc(Cl)cc3)n2)c(C(F)(F)F)o1	-4.1	.	.	0.859	.
O=C(COc1ccccc1)NCC(=O)Nc1cccc2ccccc12	3.2	-5.8	-4.6	-0.723	0.0855

Source: PubChem BioAssay (several laboratories)
